Compound activity as filed in PubChem BioAssay.
This is a sample that favours compounds with a hit; in the whole collection about 9.5% have one here.
Pf growth 48h = P. falciparum growth inhibition at 48 hours (one generation); Potency, µM (doses to about 28.7 µM), usual class: inhibitors; AID 504832; P. falciparum luciferase growth in erythrocytes, 48 h; 5.9% of 310,000 active
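Luciferase-expressing P. falciparum in infected erythrocytes (2% hematocrit, 0.1% parasitemia final) in RPMI 1640/0.5% Albumax were exposed to compound for 48 hours at 37 C, 5% CO2; growth read as luminescence.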
NS1 function inh = blocks influenza NS1 protein function; Potency, µM (doses to about 46.1 µM); AID 2326; 0.4% of 270,000 active; calls by dose curve; further: actives are rising curves; nearly all actives have a fitted effect of over 50% in size
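A cell-based growth assay was used: compounds that relieve NS1-induced slow growth of budding yeast raise OD600. Assay medium was yeast nitrogen base with ammonium sulphate and -URA supplement, pH 6.0, with 2% galactose.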
SARS PLpro yeast = blocks SARS-CoV papain-like protease in a yeast assay; Potency, µM (series often up to 32.9 µM), most hits filed as activators; S. cerevisiae expressing SARS-CoV PLpro, growth rescue; 0.19% of 330,000 active; AID 485353; calls by dose curve; further: nearly all actives have a fitted effect of over 55% in size
RE007 growth inh = less growth of the S. pombe RE007 Vpr strain; 0.21% of 360,000 active; S. pombe RE007 Vpr strain, BacTiter-Glo ATP luminescence, 24 h; Potency, µM (highest dose often 92.2 µM), actives largely listed as inhibitors; active means well fitted falling curve with a large enough effect; inconclusive means small, poorly fitted or top-dose-only effect; inactive means no such curve, though single readings can be large or run the other way; further: nearly all actives have a fitted effect of over 50% in size
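Fission yeast strain RE007, carrying one chromosomally integrated HIV-1 vpr copy, was seeded at OD 0.01 in PMG+AL medium with 23 nL pinned compound. After 24 h at 30 °C and 99% humidity, viability was read by BacTiter-Glo luminescence.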
Pf growth 96h = P. falciparum growth inhibition at 96 hour, primary screen for plastid delayed-death inhibitors; P. falciparum luciferase reporter growth, 96 h; Potency, µM (highest dose often 28.7 µM), usual class: inhibitors; 6.9% of 320,000 active; AID 504834
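Delayed-death screen, second-generation endpoint: infected erythrocytes, 2% hematocrit, 0.05% parasitemia final; 96 hours at 37 C, 5% CO2; luciferase detection reagent; luminescence decrease equals reduced growth.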
A number is an active result; – = inactive; ? = inconclusive; · = no result shown; [ ] = remark or other dose. Unless noted, the call rests on the fitted dose curve; in most records, active means well fitted inhibition curve with a large enough effect; inconclusive means small, poorly fitted or top-dose-only effect, or another doubt; inactive means no such curve, though single readings can be large or run the other way.

SMILES | Pf growth 48h | NS1 function inh | SARS PLpro yeast | RE007 growth inh | Pf growth 96h
NNc1nc(Nc2ccccc2)nc(N2CCCCC2)n1 | ? | – | – | – | ·
Cc1nnc(SCC(=O)Nc2sc3c(c2C#N)CCCC3)[nH]c1=O | – | – | – | – | 14.7µM
CC(Cc1cccs1)NC(=O)Nc1ccccc1 (stereo unspecified) | – | – | – | – | 2.94µM
CC(=O)N1CC(C)Oc2ccc(S(=O)(=O)NC(CC(=O)O)c3ccccc3C)cc21 (stereo unspecified) | – | – | – | – | –
O=C(CSc1nncs1)NCc1ccc(F)cc1 | – | – | – | – | –
Cc1ccc(NS(=O)(=O)c2ccc(OCC(N)=O)cc2)cc1 | –[5.75 µM] | – | – | – | –
O=C(CCNS(=O)(=O)c1ccc(Br)cc1)NCCc1ccccc1 | – | – | – | – | –
CCOc1ccc(N(CC(=O)N2CCC(Cc3ccccc3)CC2)S(C)(=O)=O)cc1 | – | – | – | – | –
O=C(CCC1CCCC1)Nc1cc(Cl)ccc1N1CCOCC1 | ? | · | – | – | 8.3µM
CN(C)S(=O)(=O)c1cccc(NC(=O)CSc2nc3c(cc2C#N)C(=O)CC(C)(C)C3)c1 | 9.3µM | – | – | – | ?
Cc1ccc(C)c(NC(=O)c2cccc(Oc3ccc([N+](=O)[O-])cc3Cl)c2)c1 | – | – | – | – | 13.1µM
CCCCn1c(SCc2nc3ccccc3s2)nc2ccccc2c1=O | – | – | – | – | –
Cc1ccc2nc(-c3ccc(NC(=O)Cc4cccs4)cc3)[nH]c2c1 | ? | – | – | – | 4.1µM
Cc1cc(C)n(-c2nc3ccccc3nc2N2CCN(S(=O)(=O)c3ccc4ccccc4c3)CC2)n1 | · | – | – | – | 5.2µM
CCOC(=O)c1cnc(-n2nc(C)cc2C)nc1Nc1ccc(OC)cc1 | 4.1µM | – | – | – | 1.9µM
Cc1cc(C)nc(SCCS(=O)(=O)Cc2ccc(Cl)cc2)n1 | – | – | – | – | 10µM
O=C1CC(N2CCN(c3ccccc3)CC2)C(=O)N1c1ccc(Cl)cc1 (stereo unspecified) | – | – | – | – | ?
COc1ccccc1Nc1nc(-c2sc(NC(=O)C(C)(C)C)nc2C)cs1 | ? | – | – | – | 12µM
O=C(CNC(=O)c1ccccc1F)OCCOc1cccc(Cl)c1 | ? | · | – | – | –
COC(C(=O)C(O)C(C)O)C1Cc2cc3cc(OC4CC(OC5CC(O)C(O)C(C)O5)C(O)C(C)O4)c(C)c(O)c3c(O)c2C(=O)C1OC1CC(OC2CC(OC3CC(O)C(OC)C(C)O3)C(O)C(C)O2)C(O)C(C)O1 (stereo unspecified) | · | · | · | – | ·
O=C(CCCCCCCC(=O)c1ccccc1)c1ccccc1 | – | – | – | – | –
O=C1CN(Cc2ccccc2)C(=NCc2ccco2)S1 | 1.9µM | – | – | – | –
CN(C)CCCNS(=O)(=O)c1ccc(N2CCC(c3ccc(Cl)cc3)=N2)cc1 | 9.28µM | – | – | · | ·
COc1ccc(CCN2CC(C(=O)N(C)Cc3cccnc3)CC2=O)cc1OC (stereo unspecified) | – | · | – | – | –
N#C/C(=C\C=C\c1ccccc1)C(=O)NCc1ccco1 | ? | – | – | – | 15µM
SMILES | Pf growth 48h | NS1 function inh | SARS PLpro yeast | RE007 growth inh | Pf growth 96h
CC1=C(C(=O)OCc2ccc(C)cc2)C(c2ccc(O)c([N+](=O)[O-])c2)NC(=O)N1 (stereo unspecified) | 12µM | · | – | – | –
CC1CCCCN1CCn1c(=S)[nH]c2ncccc2c1=O (stereo unspecified) | – | – | – | – | –
COc1ccc(Cn2cc(CN3CC(N4CCN(C5CCN(C)CC5)CC4)CS3(=O)=O)nn2)cc1 (stereo unspecified) | · | · | · | – | ·
COc1cc(S(=O)(=O)N2CCCCC2)ccc1NC(=O)c1ccc(F)cc1 | – | – | – | – | 10µM
CC[C@@H]1CC2=C(C(=O)OC(C)(C)O2)[C@@H](c2ccc(Cl)cc2)O1 | · | · | · | – | ·
C=CCN1CC[C@]23c4c5ccc(O)c4OC2C(O)CC[C@@]3(O)[C@H]1C5 (stereo partly specified) | · | · | – | – | ·
CCN(C)C1CN(Cc2cn(Cc3cc(C)cc(C)c3)nn2)S(=O)(=O)C1 (stereo unspecified) | · | · | · | – | ·
O=C(N[C@@H](Cc1ccccc1)C(=O)NCc1ccc(F)cc1)C1CCNCC1 | – | – | – | – | –
Cn1c(N2CCCCC2)nc2c1c(=O)[nH]c(=O)n2C | – | ? | – | – | 10µM
O=C(N/N=C/c1ccccc1)c1ccc(CN2C(=O)c3cccc4cccc2c34)cc1 | – | – | – | – | –
COc1cc(CN2CCC(C(=O)NCC(C)(C)CN(C)C)CC2)ccc1OCc1ccccc1 | 9.28µM | – | – | – | ?
COc1ccc(C)cc1Nc1n[n+](-c2ccccc2)c(-c2ccc(OC)c(OC)c2OC)s1 | ? | – | – | – | 1.04µM
O=C(c1ccco1)N1CCN(C(c2cccs2)c2nnnn2C2CCCC2)CC1 (stereo unspecified) | – | – | – | – | ?
CCCCn1c(N)c(N(CCOC)C(=O)c2cccc(S(=O)(=O)N(C)c3ccc(C)cc3)c2)c(=O)[nH]c1=O | 6.6µM | · | · | – | 9.3µM
CC1(C#CC[N+]2(C)CCCCC2)CCC2C(O1)c1ccccc1OC2(C)C (stereo unspecified) | 12µM | – | – | – | 3.7µM
CC(=O)Nc1cccc(C(=O)NC2CCCc3c2cnn3-c2cc(C)cc(C)c2)c1 (stereo unspecified) | – | – | – | – | ?
COc1ccc(S(=O)(=O)N2CCc3cc(OC)c(OC)cc3C2)cc1 | 0.828µM | – | – | – | –
Cc1ccc(NC(=O)N2CCC(NC(=O)c3cccc(C)c3)CC2)cc1 | ? | – | – | – | 10µM
Cc1n(CC(O)COCc2ccccc2)c2ccccc2[n+]1C (stereo unspecified) | 9.3µM | – | – | – | 3.3µM
COC(=O)Cn1c(C(=O)N2CCCC2)cc2c1C[C@H]1CN(C(=O)c3ccccc3)[C@@](Cc3ccc(F)cc3)(C(=O)OC)[C@@H]21 | 5.2µM | – | – | – | 8.3µM
C=CCn1cc(C(=O)OC)c(=O)c2cc(S(=O)(=O)N3CCCCCC3)ccc21 | ? | · | – | – | –
COc1cc2cc3c(N)c(C(=O)Nc4sc(C)c(C)c4C#N)sc3nc2cc1OC | ? | – | – | – | 11.7µM
Cc1ccc(C(=O)Nc2ccc([N+](=O)[O-])cn2)o1 | – | – | – | ? | –
CCn1cc(C(=O)NCc2cccc(F)c2)c(=O)c2cc(F)c(N3CCN(C(=O)c4ccco4)CC3)cc21 | · | – | – | – | 2.1µM
O=C(c1cccs1)N1CCC(c2nc3c(nnn3Cc3c(Cl)cccc3Cl)c(=O)[nH]2)CC1 | 5.86µM | – | – | – | ?
CCOC(=O)c1nc(NNC(=O)c2ccc([N+](=O)[O-])cc2)sc1C | ? | – | – | – | 3.3µM
CCc1nc2ccc(C(=O)NCc3ccc4c(c3)OCO4)cn2c1N(C)C(=O)Cc1ccccc1 | · | · | · | –[18.4 µM] | ·
O=C(N/N=C/c1ccccc1)C(=O)N/N=C/c1ccccc1 | – | – | – | – | –
